Laboratory results from the OligoGym collection.

Biological target: ATP6V0A4
Assay: pooled miR-30 sensor sort-seq; sequence = guide strand
Details: shRNA
Further: reference of the scale not given here.

| Sequence | sensor-assay potency score (higher = more potent) |
| --- | --- |
| TTCTAGAACAGTCTCCAGGGTA | -0.117 |
| TTCCTGTAACTCTCCTTCCAGT | -0.817 |
| TTGTGACAAACACATCTCCTCG | -1.11 |
| ATCTTCTTGATTTTCTGCCTGA | -0.439 |
| TTGTTCTGGAACTCAACCCAGT | -0.422 |
| TTCTGCACCTTGATGAGCCAGG | -0.64 |
| ATAGGCATCAACAATATTCTGG | -0.65 |
| TTTTTCTAGAACAGTCTCCAGG | -0.591 |
| TTTCGTCACAGGATCCTCCAGA | 0.303 |
| TCTTTGAACTGAACCAATCCGA | 0.235 |

Biological target: ATP7B
Assay: as above
Details: shRNA

| Sequence | sensor-assay potency score (higher = more potent) |
| --- | --- |
| TCATCGTCTGCTGCAGCGCTGT | -1.45 |
| TTTCATCTCGTGGTCTGTCATA | -1.47 |
| TTCCTCTTTACAGTATTTGGTG | -0.123 |
| TGACTCGCCTCTCACCTTCTAC | -1.09 |
| TGTCTGTCCTTTCATCTCGTGG | -1.22 |
| AATGCTAGCCACCACATCCAGC | -0.992 |
| TTATCTTGTGCGCCATCTCCAG | -0.947 |
| AAACATCACAGTCTTTATCTTG | -0.586 |
| TTCAGGAGCAGAGACCACTTGT | -0.382 |
| ATAGCGTCACTGACATCGCTAG | -0.788 |
| TGACTGGACATATCCAGGGAGC | -1.47 |
| TTTGTTGATGCCAACCTGGGTG | -0.00244 |
| TTGTCAAACATCACAGTCTTTA | -0.992 |
| TAGCACTTGAGCTGCAGGGATG | -1.64 |
| TGTCCTGCTCAGCTTGTGGTGA | -0.618 |
| TATCTTGTGCGCCATCTCCAGG | -1.02 |
| TTGACATCTGAGCCTCTTCCAC | -1.39 |
| TTTTTGGTCCTGATGAAACTGT | -0.518 |
| TTGGGGTTCTTTGACATCTGAG | -0.597 |
| TAGAGTCCAAGACAAAGCCCAT | -1.12 |
| AACATCACAGTCTTTATCTTGT | -0.258 |
| TCTCGTGGTCTGTCATAGCGTC | -0.487 |
| TATAGCACTTGAGCTGCAGGGA | -0.435 |
| TAGCTCTGGCTGTCTTCCGGTT | -1.3 |

Biological target: ATP8A2
Assay: as above
Details: shRNA

| Sequence | sensor-assay potency score (higher = more potent) |
| --- | --- |
| TTGTGTTGAAGCCTTCGCCATT | -1.44 |
| TTAAAGTTCATGATATTGCATG | -0.75 |
| TTGATCTCTTGAGAGGCGCTTT | -0.359 |
| TTCAACATAACACATTGCCTGA | -0.505 |
| TTCCTGACTAACAGCTCCGTGT | -0.616 |
| TCAATGTTCTTCAACAGCCTGG | -0.00859 |
